# SRC3 inh: human NCOA3 inhibition; Q9Y6Q9; HEK293 GAL4-SRC3 luciferase reporter, luminescence; inhibition, % at 3.6 µM; actives 0.17% (n = 360,000);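 active means inhibition above a per-campaign cutoff, the mean of all compounds plus 3 SD, cut at about 60% in these data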;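 further: 0% = DMSO-treated cells and 100% = gossypol-treated cells at 36 µM; higher means less SRC3-driven luciferase light from the GAL4 reporter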
# LRH-1 inv ag: NR5A2 inverse agonism in reporter assay | O00482 | HEK293T StAR-luciferase reporter, LRH-1 transfected, 24 h | inhibition, % at 3.6 µM | actives 0.13% (n = 360,000);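 active means inhibition above the mean inhibition of all tested compounds plus 3 SD, cut at about 73% in these data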;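 further: 0% = DMSO wells and 100% = reporter-only cells lacking LRH-1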
# NR2F2 inh: inhibitors of human COUP-TFII (NR2F2); P24468; HEK293T NGFI-A luciferase reporter, luminescence; inhibition, % at 8.6 µM; actives 0.7% (n = 370,000);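 active means inhibition above a per-plate cutoff, mean inhibition of test wells between control levels plus 3 SD, cut at about 38% in these data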;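 further: cells cotransfected with COUP-TFII expression vector driving the NGFI-A reporter; 0% = median of COUP-TF2 test wells and 100% = reporter-only cells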
# Gli-Sufu antag: antagonists of Gli-Sufu signaling | actives 0.74% (n = 340,000) | AID 588413 | inhibition, % at 5 µM | Sufu-KO-LIGHT fibroblasts, Gli luciferase reporter luminescence;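 active means inhibition above about 55%, limit read from the data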;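 further: 0% = DMSO-treated cells and 100% = wells with medium but no cells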
# SRC1 inh: inhibits human SRC1 coactivator. HEK293 GAL4-SRC1 luciferase reporter, luminescence. inhibition, % at 3.6 µM. actives 0.12% (n = 360,000). AID 588354;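 active means inhibition above the campaign mean plus 3 SD, with each screening campaign given its own cutoff, cut at about 60% in these data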;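 further: 0% = DMSO treated cells and 100% = gossypol at 36 µM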
# NCOA2 inhibitor: human SRC2 (NCOA2) inhibition. Q15596. HEK293 GAL4-SRC2 luciferase reporter, luminescence. inhibition, % at 9 µM. actives 0.17% (n = 370,000). AID 651957;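 active means inhibition above the mean inhibition of all tested compounds plus 3 SD, set per campaign, cut at about 52% in these data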;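 further: 0% = DMSO treated cells and 100% = cells given Gossypol at 36 µM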
# Target sequence (Q15596 whole entry, looked up, the tested form may be a part): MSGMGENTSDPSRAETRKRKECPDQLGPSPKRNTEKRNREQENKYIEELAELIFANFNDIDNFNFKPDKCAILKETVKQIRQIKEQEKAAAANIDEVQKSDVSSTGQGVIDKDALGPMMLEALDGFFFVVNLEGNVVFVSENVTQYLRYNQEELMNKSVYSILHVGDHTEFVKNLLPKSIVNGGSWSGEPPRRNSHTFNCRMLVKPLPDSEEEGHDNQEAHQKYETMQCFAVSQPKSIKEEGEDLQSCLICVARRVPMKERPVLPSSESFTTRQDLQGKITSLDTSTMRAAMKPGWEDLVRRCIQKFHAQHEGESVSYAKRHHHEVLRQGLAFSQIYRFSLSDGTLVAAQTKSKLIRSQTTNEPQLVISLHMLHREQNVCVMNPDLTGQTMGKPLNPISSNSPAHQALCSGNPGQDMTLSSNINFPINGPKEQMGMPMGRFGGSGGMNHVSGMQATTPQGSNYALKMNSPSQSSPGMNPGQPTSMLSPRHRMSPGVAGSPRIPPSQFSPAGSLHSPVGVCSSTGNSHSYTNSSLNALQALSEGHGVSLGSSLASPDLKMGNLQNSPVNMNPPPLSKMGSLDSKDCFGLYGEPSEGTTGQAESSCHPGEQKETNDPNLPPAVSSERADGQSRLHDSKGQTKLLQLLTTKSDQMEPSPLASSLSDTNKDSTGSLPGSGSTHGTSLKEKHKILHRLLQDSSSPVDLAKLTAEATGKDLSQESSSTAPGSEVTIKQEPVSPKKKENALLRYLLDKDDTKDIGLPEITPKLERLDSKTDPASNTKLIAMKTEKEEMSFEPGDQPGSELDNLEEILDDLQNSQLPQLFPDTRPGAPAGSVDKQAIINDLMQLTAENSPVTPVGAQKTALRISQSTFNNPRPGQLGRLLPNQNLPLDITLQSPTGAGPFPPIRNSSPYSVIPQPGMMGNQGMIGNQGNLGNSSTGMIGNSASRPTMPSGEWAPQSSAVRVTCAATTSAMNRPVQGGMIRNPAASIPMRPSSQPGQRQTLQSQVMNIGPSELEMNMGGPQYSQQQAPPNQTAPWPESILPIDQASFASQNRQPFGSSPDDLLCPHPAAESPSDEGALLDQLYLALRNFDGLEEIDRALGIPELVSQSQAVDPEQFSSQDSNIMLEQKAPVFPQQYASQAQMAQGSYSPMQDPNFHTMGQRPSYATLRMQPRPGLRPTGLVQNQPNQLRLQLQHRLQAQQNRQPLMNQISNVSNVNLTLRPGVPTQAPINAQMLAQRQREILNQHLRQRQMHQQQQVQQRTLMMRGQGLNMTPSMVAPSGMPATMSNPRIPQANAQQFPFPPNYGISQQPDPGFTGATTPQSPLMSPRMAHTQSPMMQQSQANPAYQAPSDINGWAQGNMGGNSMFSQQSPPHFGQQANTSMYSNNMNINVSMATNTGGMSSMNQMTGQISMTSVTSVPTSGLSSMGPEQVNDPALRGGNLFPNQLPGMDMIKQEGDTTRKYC
# Gli antag conf: confirmation of Gli-SUFU pathway antagonists; inhibition, % at 5 µM; actives 40% (n = 2,500); shares compounds with Gli-Sufu antag; Sufu-KO-LIGHT cells, Gli luciferase reporter, luminescence;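 active means mean inhibition at 5 µM reaching about 45%, limit read from the data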;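 further: plate controls were DMSO-treated cells for no effect and wells lacking cells for full effect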
# SufuKO cytotox: cytotoxicity counter-screen for Gli-SUFU antagonists | cytotoxicity, % at 5 µM | AID 651994 | actives 32% (n = 2,500) | Sufu-KO-LIGHT cells cytotoxicity, ATP luminescence | shares compounds with Gli-Sufu antag;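 active means mean cytotoxicity at 5 µM above about 25%, limit read from the data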;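 further: cells exposed to compound overnight for roughly 16 to 18 hours; plate controls were DMSO wells with cells for no effect and medium without cells for full effect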
# Wnt3a counter: inhibits Wnt3a reporter, counter-screen for Gli-SUFU antagonists. shares compounds with Gli-Sufu antag. Wnt-LIGHT cells, Wnt3a-driven luciferase reporter, luminescence. inhibition, % at 6.25 µM. actives 20% (n = 2,500). AID 651995;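 active means mean inhibition above about 25%, limit read from the data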
# * marks the source's active call; other numbers are inactive results; . = not tested or not shown. Rows were chosen to be rich in hits. Some 1.3% of all compounds tested hit in one or more screens of this group.
SMILES,SRC3 inh,LRH-1 inv ag,NR2F2 inh,Gli-Sufu antag,SRC1 inh,NCOA2 inhibitor,Gli antag conf,SufuKO cytotox,Wnt3a counter
O=C(NCCCn1ccnc1)/C(=C\c1cccnc1)NC(=O)c1cccc(Br)c1,-0.7,6.4,-10.3,97.6*,0.2,-3.2,36.8,12.7,13.2
Cc1ccc2nc(-c3cccc(Cl)c3)c(Cc3ccccc3C(F)(F)F)n2c1,.,.,-28.1,.,.,-5.6,.,.,.
CC#CC[N+](C)(C)CCCCCCCCCC,37.8,30.4,34.4,68.0*,19.7,5.1,78.9*,43.0*,34.7*
CC1(C)CC(=O)C=C(N2CCNCC2)C1,9.6,2.3,8.7,-1.3,11.6,-20.6,.,.,.
CCOc1ccc(S(=O)(=O)N2CCCCC2)cc1NC(=O)c1cccnc1OCC,-12.0,4.9,11.8,55.8*,-3.3,16.4,27.7,18.6,-40.6
C=CCN(CC=C)S(=O)(=O)c1ccc(NC(=S)NC(=O)Cc2ccc(OC)cc2)cc1,-14.4,10.7,11.4,69.1*,4.1,19.7,15.6,17.1,24.2
COc1cccc(CNC(=O)[C@H]2CCCN2C(=O)[C@H]2CCCN2C(=O)c2ccc(Cl)cc2)c1,.,.,-18.9,.,.,3.8,.,.,.
COc1ccc(CN(CCC(c2ccccc2)c2ccc(OC(C)C)cc2)C(=O)CCl)cc1OC (stereo not drawn),0.8,7.3,4.5,9.5,-7.0,13.9,.,.,.
CN1/C(=C\C(=O)COC(=O)CNC(=O)c2ccc3ccccc3c2)C(C)(C)c2ccccc21,0.3,-3.3,12.3,51.4,2.5,17.3,46.5*,14.4,8.3
CCOc1ccc(N(CC(=O)Nc2c(C)n(C)n(-c3ccccc3)c2=O)S(=O)(=O)c2ccc(C)c(C)c2)cc1,.,.,5.2,.,.,-5.2,.,.,.
COc1ccc(Br)cc1C(=O)NC(=S)Nc1ccc(CN2CCOCC2)cc1,22.5,4.5,-11.6,50.5,8.7,-28.9,20.0,11.7,-16.9
CN(C(=O)c1cccc(NC(=O)Cc2ccc(NC(=O)C3CCCN(C(=O)c4ccccc4)C3)cc2)c1)C1CC1 (stereo not drawn),.,.,8.2,.,.,-2.0,.,.,.
O=C(OCc1cn(Cc2cccc(F)c2F)nn1)N1CCOCC1,.,.,-9.8,.,.,-2.4,.,.,.
COc1ccc(-c2nc3ccc(Cl)cn3c2Cc2ccc(C)cc2)cc1OC,-11.8,-24.8,-16.0,.,-33.6,-15.1,.,.,.
O=C(c1ccc(Br)cc1)c1cc([N+](=O)[O-])ccc1N1CCCCC1,11.5,26.8,-60.8,54.8,1.8,24.6,59.8*,60.2*,12.5
CCc1c(C)nc2cc(-c3ccc(OC)c(OC)c3)nn2c1N1CCCC1,-0.2,-1.7,-6.7,54.4,1.6,-8.8,55.2*,32.9*,5.8
C[C@@H]1CN([C@@H](C)CO)C(=O)CCCn2cc(nn2)CO[C@H]1CN(C)C(=O)CCC(F)(F)F,.,.,6.6,.,.,-12.2,.,.,.
COc1ccc(CC(=O)NC(=S)Nc2ccc(S(N)(=O)=O)cc2)cc1,8.3,25.2,2.5,-0.3,2.9,13.5,.,.,.
CCCOc1ccccc1N/C(=N/c1nc(C)cc(C)n1)NC(=O)COc1ccc(OC)cc1,-1.2,1.8,-6.5,66.6*,-6.7,-5.5,47.9*,23.9,-15.2
COC(=O)NCC(c1ccco1)N1CCN(c2ccc(F)cc2)CC1 (stereo not drawn),19.3,16.6,0.2,51.8,8.4,-2.7,14.0,8.8,-25.5
Cc1onc(-c2ccccc2)c1C(=O)N1CCN(c2ccccc2)CC1,11.6,8.6,-6.1,2.3,2.8,12.2,.,.,.
O=C(Cc1ccc(S(=O)(=O)N2CCOCC2)s1)Oc1ccc(F)cc1,-6.1,-32.9,4.3,96.0*,-30.1,-11.3,8.8,24.8,9.5
Cc1ccccc1NC(=O)NCCc1ccc(Cl)cc1,-6.8,-5.0,18.8,-8.0,-8.7,-30.9,.,.,.
O=C(N/N=C/c1cn(CCOc2ccccc2)c2ccccc12)c1ccncc1,1.3,8.6,12.7,54.9,-3.0,-30.9,17.6,-0.8,13.6
COc1cc(/C=N/Nc2nc(N3CCCC3)nc(N3CCCC3)n2)ccc1O,11.5,14.5,-14.2,-0.8,3.4,-0.1,.,.,.
SMILES,SRC3 inh,LRH-1 inv ag,NR2F2 inh,Gli-Sufu antag,SRC1 inh,NCOA2 inhibitor,Gli antag conf,SufuKO cytotox,Wnt3a counter
COCCN(CCOC)C(=O)[C@H](CCc1ccccc1)NC(=O)[C@H]1O[C@@H](n2cnc3c(N)ncnc32)[C@H](O)[C@@H]1O,.,.,-4.1,.,.,-22.5,.,.,.
Cc1nc(C)c(-c2csc(Nc3ccccn3)n2)s1,-98.2,-120.5,3.3,-46.7,-53.5,-20.8,.,.,.
O=C(COC(=O)c1ccc2[nH]c3c(c2c1)CCCC3)Nc1ccccc1Cl,11.1,-5.3,5.2,50.5,-7.6,-5.6,47.0*,6.7,-23.3
O=C(C1CCCN(c2ncnc3c2nc2n3CCCCC2)C1)N1CCN(c2ccc(Cl)cc2)CC1 (stereo not drawn),9.1,-12.1,24.6,-2.4,13.0,22.7,.,.,.
CCOc1ccc(-n2c(-c3ccc(Br)cc3)c[n+]3c2CCCCC3)cc1,42.2,54.5,25.0,86.1*,10.5,16.1,88.2*,46.3*,22.6
O=C(Nc1cccnc1)c1ccc(CSc2ccc(Cl)cc2)o1,.,.,28.5,.,.,-15.9,.,.,.
CCCCn1c(SCC(=O)Nc2cc(C)on2)nc2cc(S(N)(=O)=O)ccc21,17.5,-2.6,6.0,-17.2,-4.6,-12.5,.,.,.
Cn1c(SCC(=O)NCc2ccc(F)cc2)ncc(C(=O)Nc2ccccc2)c1=O,-32.7,-13.5,5.1,54.1,-3.5,-5.1,29.6,13.2,-14.2
CCOc1ncccc1C(=O)Nc1cc(S(=O)(=O)N2CCCCC2)ccc1C,-10.8,-7.3,-19.3,3.7,14.0,-4.8,.,.,.
CC[C@@H]1C=C(C(=O)O)[C@H](c2cccc(C)c2)N1S(=O)(=O)c1ccc(C)cc1,-7.5,13.3,9.6,-35.4,11.2,-7.7,.,.,.
Cc1c(C(=O)NCc2ccc3c(c2)OCO3)sc(=O)n1Cc1ccc(S(=O)(=O)N(C)C)cc1,20.3,37.1,24.0,.,2.6,16.7,.,.,.
C=CCCC1CN(CC=C)S(=O)(=O)c2c(F)cccc2O1 (stereo not drawn),.,.,1.4,.,.,-5.7,.,.,.
CC(=O)OCc1cc(-c2nc3ccccc3[nH]c2=O)nn1-c1ccc(Cl)cc1,8.7,17.6,13.6,51.9,1.2,-8.2,11.0,1.6,-28.0
CN(Cc1ccccc1)C(=O)c1ccc(NC(=O)Cc2ccc(NC(=O)C3CCN(C(=O)CCc4ccccc4)CC3)cc2)cc1,13.9,13.9,7.1,16.1,8.4,5.4,.,.,.
O=C(Nc1ccc2c(c1)OCO2)c1cc(C2CCCCN2C(=O)c2ccc(Cl)cc2)on1 (stereo not drawn),-0.3,7.3,4.7,.,-22.6,-23.7,.,.,.
Cc1ccc(C(=O)NC(=S)Nc2ccccc2N2CCOCC2)cc1C,-11.8,-8.4,.,89.0*,5.4,.,22.6,14.4,-36.6
